Reference: PubChem BioAssay (NCATS)
Values joined by “and” are separate entries in the source; they are usually repeats but may differ in a detail not shown here. Equal entries are not always repeated. Inconclusive results are not listed. Where a call stands in place of a potency, no number is given. Active and inactive are the calls of the source. Unless noted, the call rests on the fitted dose curve; in most records, active means well fitted curve in the direction sought with a large enough effect; inconclusive means small, poorly fitted or top-dose-only effect, or another doubt; inactive means no such curve, though single readings can be large; an effect the other way counts as inactive or inconclusive.

Key:
[1] = Quantitative high throughput screen for delayed death inhibitors of the malarial parasite plastid, 96 hour incubation (AID 488745); further: nearly all actives have a fitted effect of over 70% in size; further: potency means the concentration at half of the fitted maximal effect
Method in brief: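 Infected erythrocytes were added to compound in Albumax-supplemented RPMI 1640 at 0.1% parasitemia and 2% hematocrit (final), incubated 96 h at 37 C under 5% CO2, then luciferase reagent was added and luminescence measured.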

[2] = Quantitative high throughput screen for delayed death inhibitors of the malarial parasite plastid, 48 hour incubation (AID 488752); further: nearly all actives have a fitted effect of over 65% in size; further: potency means the concentration at half of the fitted maximal effect
Method in brief: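 Readout is firefly luciferase luminescence from a reporter integrated into the parasite genome, with lower signal taken as inhibited growth. Infected red cells (0.1% parasitemia, 2% hematocrit final) are cultured with compound for one 48 h cycle at 37 C.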

[3] = target: Thioredoxin reductase 1, cytoplasmic (Rattus norvegicus) (UniProt O89049); test: qHTS Assay for Substrates of Mammalian Selenoprotein Thioredoxin Reductase 1 (TrxR1) (AID 488772);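 further: NADPH fluorescence in the first read after selenite addition and not the 8 min delta; series mostly up to about 57 µM; a drop in NADPH fluorescence below the no-compound background marks a TrxR1 substrate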
Sequence of Thioredoxin reductase 1, cytoplasmic (Rattus norvegicus) (O89049 whole entry, looked up): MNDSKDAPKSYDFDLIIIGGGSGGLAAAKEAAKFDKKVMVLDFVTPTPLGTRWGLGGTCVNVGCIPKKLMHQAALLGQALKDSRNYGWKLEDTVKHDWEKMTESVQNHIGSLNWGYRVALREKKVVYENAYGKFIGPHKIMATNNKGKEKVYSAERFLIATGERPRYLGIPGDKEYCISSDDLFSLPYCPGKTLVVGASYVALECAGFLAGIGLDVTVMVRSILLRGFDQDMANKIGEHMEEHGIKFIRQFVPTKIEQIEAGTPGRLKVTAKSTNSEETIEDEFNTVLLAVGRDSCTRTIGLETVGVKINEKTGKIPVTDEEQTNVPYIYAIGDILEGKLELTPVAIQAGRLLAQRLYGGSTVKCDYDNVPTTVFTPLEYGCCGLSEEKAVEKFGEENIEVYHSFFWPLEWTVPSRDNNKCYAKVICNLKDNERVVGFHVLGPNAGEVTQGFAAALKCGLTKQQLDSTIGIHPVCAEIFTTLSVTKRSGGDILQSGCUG
Method in brief: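 Quantitative HTS in Tris-HCl buffer at pH 7.5 with EDTA and Tween-20, using rat TrxR1, 400 uM NADPH and 400 uM selenite (final). A fall in initial NADPH fluorescence relative to background marked substrate behaviour.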

[4] = target: Thioredoxin reductase 1, cytoplasmic (Rattus norvegicus) (UniProt O89049); test: qHTS Assay for Inhibitors of Mammalian Selenoprotein Thioredoxin Reductase 1 (TrxR1) (AID 488773); conditions: Potency: inhibition; further: nearly all actives have a fitted effect of over 40% in size; further: potency means the concentration at half of the fitted maximal effect
Method in brief: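 Steps: enzyme (90 nM) plus NADPH (400 uM final), 5 min at ~22 deg C; compound added, 15 min; selenite (400 uM final) added; fluorescence followed for 8 min. Concentration-response curves derived from the normalized delta values.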

[5] = target: Flap endonuclease 1 (Homo sapiens) (UniProt P39748); test: qHTS Validation Assay for the Inhibitors of Human Flap endonuclease 1 (FEN1) (AID 488816); further: potency means the concentration at half of the fitted maximal effect
Sequence of Flap endonuclease 1 (Homo sapiens) (P39748 whole entry, looked up): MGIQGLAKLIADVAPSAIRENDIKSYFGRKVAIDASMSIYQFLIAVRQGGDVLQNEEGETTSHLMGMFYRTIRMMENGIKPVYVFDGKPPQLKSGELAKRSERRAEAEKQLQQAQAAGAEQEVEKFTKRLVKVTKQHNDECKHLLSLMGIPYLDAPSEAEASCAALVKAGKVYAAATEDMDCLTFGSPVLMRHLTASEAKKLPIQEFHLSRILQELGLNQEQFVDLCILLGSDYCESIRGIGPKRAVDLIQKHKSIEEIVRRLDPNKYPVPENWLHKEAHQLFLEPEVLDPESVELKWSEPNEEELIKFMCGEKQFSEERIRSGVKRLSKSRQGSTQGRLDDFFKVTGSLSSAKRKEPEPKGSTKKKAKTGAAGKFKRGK
Method in brief: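 Readings taken at 0 and 15 min after starting the reaction with 50 nM (final) substrate supplied the signal. Compounds had first sat with 10 nM FEN1 reagent for 15 min at room temperature. Values come from Hill-equation concentration-response fits.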

[6] = target: M-phase phosphoprotein 8 (Homo sapiens) (UniProt Q99549); test: qHTS Validation Assay for Inhibitors for MPP8 Chromodomain Interactions with Methylated Histone Tails (AID 488949); further: nearly all actives have a fitted effect of over 55% in size; further: potency means the concentration at half of the fitted maximal effect
Sequence of M-phase phosphoprotein 8 (Homo sapiens) (Q99549 whole entry, looked up): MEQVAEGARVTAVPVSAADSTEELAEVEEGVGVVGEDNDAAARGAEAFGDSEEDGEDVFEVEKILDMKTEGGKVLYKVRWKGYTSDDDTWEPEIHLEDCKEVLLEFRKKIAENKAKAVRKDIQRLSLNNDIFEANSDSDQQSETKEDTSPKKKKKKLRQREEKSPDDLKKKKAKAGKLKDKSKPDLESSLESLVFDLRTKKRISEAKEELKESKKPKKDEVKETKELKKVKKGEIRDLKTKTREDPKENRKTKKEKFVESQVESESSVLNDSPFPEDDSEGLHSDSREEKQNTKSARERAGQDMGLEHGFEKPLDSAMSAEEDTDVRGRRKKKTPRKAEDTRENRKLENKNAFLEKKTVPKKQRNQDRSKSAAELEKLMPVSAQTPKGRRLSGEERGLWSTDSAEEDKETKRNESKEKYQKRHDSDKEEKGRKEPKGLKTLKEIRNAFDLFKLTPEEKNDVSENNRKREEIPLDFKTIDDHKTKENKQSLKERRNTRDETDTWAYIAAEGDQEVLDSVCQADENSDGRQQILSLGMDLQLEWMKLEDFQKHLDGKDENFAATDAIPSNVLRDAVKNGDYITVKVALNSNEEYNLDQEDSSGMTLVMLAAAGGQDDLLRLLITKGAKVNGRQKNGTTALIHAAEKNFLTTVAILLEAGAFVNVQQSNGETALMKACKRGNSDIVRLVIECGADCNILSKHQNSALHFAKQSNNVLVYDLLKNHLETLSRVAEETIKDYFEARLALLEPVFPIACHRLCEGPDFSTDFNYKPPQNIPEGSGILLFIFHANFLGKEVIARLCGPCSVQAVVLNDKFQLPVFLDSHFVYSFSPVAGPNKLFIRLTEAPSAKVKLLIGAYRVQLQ
Method in brief: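 MPP8 (50 nM) was pre-bound to 50 nM biotinylated H3(1-18)K9me3 peptide in PBS pH 7.4 with 0.01% Tween-20. Compounds were then added for 30 min at room temperature, and complex disruption was read by AlphaScreen with streptavidin donor and nickel-chelate acceptor beads.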

[7] = target: Chromobox protein homolog 1 (Homo sapiens) (UniProt P83916); test: qHTS Validation Assay for Inhibitors of HP1-beta Chromodomain Interactions with Methylated Histone Tails (AID 488953); further: nearly all actives have a fitted effect of over 50% in size; further: potency means the concentration at half of the fitted maximal effect
Sequence of Chromobox protein homolog 1 (Homo sapiens) (P83916 whole entry, looked up): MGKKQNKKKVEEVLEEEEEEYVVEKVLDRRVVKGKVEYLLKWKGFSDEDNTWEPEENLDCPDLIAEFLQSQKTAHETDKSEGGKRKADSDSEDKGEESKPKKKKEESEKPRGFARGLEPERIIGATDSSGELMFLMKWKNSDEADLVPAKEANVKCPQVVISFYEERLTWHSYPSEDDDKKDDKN
Method in brief: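 50 nM HP1-beta + 50 nM biotin-H3(1-18)K9me3, PBS pH 7.4, 0.01% Tween-20, 30 min RT; compound added, 30 min RT; AlphaScreen beads 10 ug/mL final, 30 min dark; luminescence read.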

[8] = target: Methanococcus maripaludis chaperonin (MmCpn) (UniProt Q6LX38); test: High-Throughput Screening for Modulators of Cytosolic Chaperonin Activity: MmCpn Primary Screen (AID 488978);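 further: 50 nM MmCpn enzyme hydrolysing 30 µM ATP at 37 °C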
Sequence of Methanococcus maripaludis chaperonin (MmCpn) (Q6LX38 1-543): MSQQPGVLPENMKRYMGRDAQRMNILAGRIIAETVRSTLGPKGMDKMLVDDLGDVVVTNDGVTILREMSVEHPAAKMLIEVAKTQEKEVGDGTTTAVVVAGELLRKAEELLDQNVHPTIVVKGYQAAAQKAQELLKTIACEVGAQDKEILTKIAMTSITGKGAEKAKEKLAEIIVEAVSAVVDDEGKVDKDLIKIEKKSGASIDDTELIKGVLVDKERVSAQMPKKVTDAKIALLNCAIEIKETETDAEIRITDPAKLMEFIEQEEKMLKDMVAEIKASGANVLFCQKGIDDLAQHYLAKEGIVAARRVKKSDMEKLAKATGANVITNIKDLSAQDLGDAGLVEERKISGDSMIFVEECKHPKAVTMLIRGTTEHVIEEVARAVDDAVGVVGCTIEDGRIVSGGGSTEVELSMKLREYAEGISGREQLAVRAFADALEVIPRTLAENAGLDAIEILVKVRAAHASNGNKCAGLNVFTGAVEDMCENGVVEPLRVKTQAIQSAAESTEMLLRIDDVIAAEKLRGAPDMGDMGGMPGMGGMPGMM
Method in brief: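 MmCpn at 50 nM final was preincubated 5 min at RT with compound. ATP was then added at 30 uM final for 10 min at 37 C. ADP formed was detected by Transcreener HTRF (665/590 nm).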

[9] = target: Transient receptor potential cation channel subfamily V member 1 (Homo sapiens) (UniProt Q8NER1); test: HTS Assay for Compounds that Act as Enhancers of the Vanilloid Receptor 1 (AID 488979)
Sequence of Transient receptor potential cation channel subfamily V member 1 (Homo sapiens) (Q8NER1 whole entry, looked up): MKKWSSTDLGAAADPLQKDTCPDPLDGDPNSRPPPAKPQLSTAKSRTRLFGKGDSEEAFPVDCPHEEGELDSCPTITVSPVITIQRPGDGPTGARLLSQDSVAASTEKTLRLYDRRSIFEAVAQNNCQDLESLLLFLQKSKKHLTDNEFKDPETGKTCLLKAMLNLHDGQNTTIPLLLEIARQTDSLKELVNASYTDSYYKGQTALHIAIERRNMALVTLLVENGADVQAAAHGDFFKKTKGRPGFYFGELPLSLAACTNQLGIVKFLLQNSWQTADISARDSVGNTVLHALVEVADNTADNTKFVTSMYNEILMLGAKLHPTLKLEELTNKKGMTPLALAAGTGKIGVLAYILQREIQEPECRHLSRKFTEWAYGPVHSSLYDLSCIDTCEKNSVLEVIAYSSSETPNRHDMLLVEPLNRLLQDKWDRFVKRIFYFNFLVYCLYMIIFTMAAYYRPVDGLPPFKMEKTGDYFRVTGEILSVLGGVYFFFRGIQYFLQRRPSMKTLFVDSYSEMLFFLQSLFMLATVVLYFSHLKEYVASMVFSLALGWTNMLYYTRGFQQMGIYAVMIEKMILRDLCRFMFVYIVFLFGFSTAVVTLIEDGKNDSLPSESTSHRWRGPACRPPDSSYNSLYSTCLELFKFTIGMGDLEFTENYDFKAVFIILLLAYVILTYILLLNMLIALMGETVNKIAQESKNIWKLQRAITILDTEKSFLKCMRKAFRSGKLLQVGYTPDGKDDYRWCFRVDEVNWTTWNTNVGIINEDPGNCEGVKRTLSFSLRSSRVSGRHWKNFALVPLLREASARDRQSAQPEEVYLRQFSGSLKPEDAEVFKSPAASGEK
Method in brief: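 Calcium influx kinetics via Fluo-8 (480/520 nm) in TRPV1-expressing cells, 2000/well cultured overnight at 35.5C. Compound-alone read 3 min (agonist phase), followed by EC20 capsaicin challenge for 2 min (enhancer phase).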

[10] = target: Thyrotropin receptor (Homo sapiens) (UniProt P16473); test: qHTS Assay for Antagonists of the Thyroid Stimulating Hormone Receptor (AID 488980); further: series mostly up to about 58 µM
Sequence of Thyrotropin receptor (Homo sapiens) (P16473 whole entry, looked up): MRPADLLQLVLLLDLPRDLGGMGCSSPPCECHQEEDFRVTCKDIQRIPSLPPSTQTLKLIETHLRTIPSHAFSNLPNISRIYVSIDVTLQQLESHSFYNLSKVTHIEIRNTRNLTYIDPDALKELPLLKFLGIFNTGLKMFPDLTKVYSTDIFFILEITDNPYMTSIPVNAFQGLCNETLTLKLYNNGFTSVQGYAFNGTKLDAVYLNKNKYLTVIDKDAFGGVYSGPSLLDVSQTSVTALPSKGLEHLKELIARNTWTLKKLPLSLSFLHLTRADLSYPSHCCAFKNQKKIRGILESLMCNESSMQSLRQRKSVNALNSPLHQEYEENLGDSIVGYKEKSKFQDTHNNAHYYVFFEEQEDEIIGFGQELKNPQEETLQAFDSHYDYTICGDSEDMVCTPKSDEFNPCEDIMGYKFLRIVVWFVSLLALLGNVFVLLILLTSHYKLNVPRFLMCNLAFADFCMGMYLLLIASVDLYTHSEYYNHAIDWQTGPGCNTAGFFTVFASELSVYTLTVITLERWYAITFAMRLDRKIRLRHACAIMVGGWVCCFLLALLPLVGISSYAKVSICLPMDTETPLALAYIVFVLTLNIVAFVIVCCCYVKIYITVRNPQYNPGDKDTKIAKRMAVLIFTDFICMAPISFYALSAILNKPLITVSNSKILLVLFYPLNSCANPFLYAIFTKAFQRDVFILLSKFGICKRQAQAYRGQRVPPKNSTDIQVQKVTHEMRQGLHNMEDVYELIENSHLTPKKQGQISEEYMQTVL
Method in brief: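 TSHR-transfected HEK293 cells (2000/well) in HEPES-buffered HBSS with 70 uM RO 20-1724 were stimulated with 4 nM TSH (EC80, final) in the presence of compound. cAMP was measured by HTRF competition after lysis and 30 min at RT.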

[11] = target: D(1A) dopamine receptor (Homo sapiens) (UniProt P21728); test: HTS Assay for Allosteric Agonists of the Human D1 Dopamine Receptor: Primary Screen for Agonists (AID 488981); further: potency means the concentration at half of the fitted maximal effect
Sequence of D(1A) dopamine receptor (Homo sapiens) (P21728 whole entry, looked up): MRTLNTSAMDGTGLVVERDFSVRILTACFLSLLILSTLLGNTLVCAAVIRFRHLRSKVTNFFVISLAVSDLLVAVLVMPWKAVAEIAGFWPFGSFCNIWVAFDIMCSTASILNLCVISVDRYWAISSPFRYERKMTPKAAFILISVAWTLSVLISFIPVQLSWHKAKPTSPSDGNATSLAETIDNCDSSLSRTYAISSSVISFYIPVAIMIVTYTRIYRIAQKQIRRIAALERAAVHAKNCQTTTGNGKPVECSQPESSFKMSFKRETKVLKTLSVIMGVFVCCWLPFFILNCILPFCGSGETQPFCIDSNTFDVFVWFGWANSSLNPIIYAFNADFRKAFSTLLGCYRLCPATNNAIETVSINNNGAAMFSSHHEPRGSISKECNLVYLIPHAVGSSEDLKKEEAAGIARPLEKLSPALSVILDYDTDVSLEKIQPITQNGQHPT
Method in brief: (§1)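 Calcium flux in an inducible, force-coupled HEK293 Trex D1 line (overnight at 30 C): agonist mode is the 180 s kinetic read after compound; potentiator mode is the following 180 s read after dopamine at EC20.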

[12] = target: D(1A) dopamine receptor (Homo sapiens) (UniProt P21728); test: HTS Assay for Allosteric Agonists of the Human D1 Dopamine Receptor: Primary Screen for Potentiators (AID 488982)
Method in brief: as §1

[13] = target: D(1A) dopamine receptor (Homo sapiens) (UniProt P21728); test: HTS Assay for Allosteric Agonists of the Human D1 Dopamine Receptor: Primary Screen for Antagonists (AID 488983);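 further: calcium flux response to an EC80 dopamine challenge measured with no-wash dye; nearly all actives have a fitted effect of over 65% in size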; further: potency means the concentration at half of the fitted maximal effect
Method in brief: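 Cells are induced with tetracycline and incubated overnight at 30 C, then loaded with calcium dye for 30 to 90 minutes at room temperature. Compound addition is followed by a 180 s read, then an EC80 dopamine addition and another 180 s read.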

[14] = Validation screen for small molecules that induce genotoxicity in human embryonic kidney (HEK293T) cells expressing luciferase-tagged ELG1 (AID 493106)
Method in brief: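 Luminescence from an ELG1-luciferase fusion serves as the read-out, rising when genetic stress elevates ELG1 protein. HEK293T reporter cells (2,000 per well) received 23 nL compound, incubated 16 hr at 37 °C, then ONE-Glo for 30 min at room temperature.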

[15] = target: ATPase family AAA domain-containing protein 5 (Homo sapiens) (UniProt Q96QE3); test: Validation screen for small molecules that inhibit ELG1-dependent DNA repair in human embryonic kidney (HEK293T) cells expressing luciferase-tagged ELG1 (AID 493107); further: nearly all actives have a fitted effect of over 70% in size; further: potency means the concentration at half of the fitted maximal effect
Method in brief: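 Luminescence from ONE-Glo, developed 30 min at room temperature, served as read-out of ELG1-luciferase levels. Beforehand, reporter HEK293T cells received 5-fluorouridine plus test compound for 16 hr at 37 °C.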

[16] = Nrf2 qHTS screen for inhibitors: Validation (AID 493153; active means well fitted inhibition curve with a large enough effect in the main read-out, with a control signal flat, not every such curve was filed as active); conditions: Potency: luciferase luminescence; viability change: measured here: cytotoxicity max response
Method in brief: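 Luminescence from an ARE-firefly luciferase reporter in A549 cells gives Nrf2 inhibition; an earlier CellTiter-Fluor fluorescent read flags cytotoxicity. Cells in 5% FBS OPTI-MEM received compound dilution series for 18-24 h at 37°C.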

[17] = qHTS for Inhibitors of Cell Surface uPA Generation: Validation Assay (AID 493164)
Method in brief: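 RAW 264.7 cells (4000/well) were plated overnight, then exposed for 18 h at 37 C, 5% CO2 to compounds in a 7-point 1:5 titration (2.45 nM–38.3 uM final). Intracellular ATP was read by ATP-Lite luminescence.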

[18] = target: Thyrotropin-releasing hormone receptor (Homo sapiens) (UniProt P34981); test: qHTS for Small Molecule Agonists and Allosteric Enhancers of Human TRH Receptor: Validation Screen for Agonists (AID 493127;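 active means calcium activation more than 3 SD above the typical response in the agonist read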;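 further: intracellular calcium rise by fluo-8 fluorescence before TRH EC20 addition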); conditions: TRH receptor agonist cell assay; at 2 µM; stronger effect = higher value
Sequence of Thyrotropin-releasing hormone receptor (Homo sapiens) (P34981 whole entry, looked up): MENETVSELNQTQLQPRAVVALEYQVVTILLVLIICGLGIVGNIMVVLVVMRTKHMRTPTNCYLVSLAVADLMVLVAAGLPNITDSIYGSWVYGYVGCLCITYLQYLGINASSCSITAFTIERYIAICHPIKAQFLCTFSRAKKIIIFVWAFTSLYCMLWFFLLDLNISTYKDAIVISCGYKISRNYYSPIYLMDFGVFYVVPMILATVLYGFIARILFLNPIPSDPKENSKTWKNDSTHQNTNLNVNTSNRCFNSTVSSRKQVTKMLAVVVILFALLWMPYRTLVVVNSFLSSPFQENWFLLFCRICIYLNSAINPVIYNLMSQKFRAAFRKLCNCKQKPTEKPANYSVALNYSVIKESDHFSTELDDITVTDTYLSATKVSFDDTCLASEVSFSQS
Method in brief: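 Cells 2000/well, 10% FCS, 18 h 33.5C/5% CO2 → fluo-8 Ca dye, RT 30 min–1.5 h → FDSS baseline 10 × 1 s → compound added → 230 cycles (1 s/cycle) agonist mode. TRH controls.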

[19] = target: Tyrosyl-DNA phosphodiesterase 1 (Homo sapiens) (UniProt Q9NUW8); test: Confirmation Assay for Inhibitors of Tyrosyl-DNA Phosphodiesterase (TDP1) (AID 489007); conditions: recombinant human TDP1 enzymatic activity, dose-response; further: potency means the concentration at half of the fitted maximal effect; nearly all actives have a fitted effect of over 40% in size
Method in brief: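 Tdp1 1 nM + cpd, 15 min RT; add biotin/phosphotyrosine-FITC oligo 15 nM, 5 min RT; add AS donor/acceptor beads 10 ug/ml, 10 min RT; read AlphaScreen. No-enzyme wells = max signal.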

CCCN(CCC)C1CCc2cccc(O)c2C1 (stereo not drawn)
Potency [1]: inactive
Potency [2]: inactive
outcome [3]: inactive
Potency [4]: inactive
Potency [5]: inactive
Potency [6]: inactive
Potency [7]: inactive
outcome [8]: inactive
outcome [9]: inactive
outcome [10]: inactive
Potency [11]: inactive
Potency [12]: inactive
Potency [13]: inactive
Potency [14]: inactive
Potency [15]: inactive
Potency [16]: inactive
viability change [16]: 4.06%
outcome [17]: inactive

NC(=O)c1cc(N2CC2)c([N+](=O)[O-])cc1[N+](=O)[O-]
Potency [1]: inactive
Potency [2]: inactive
outcome [3]: inactive
Potency [4]: inactive
Potency [5]: inactive
Potency [6]: inactive
Potency [7]: inactive
outcome [8]: inactive
outcome [9]: inactive
outcome [10]: inactive
Potency [11]: inactive
Potency [12]: inactive
Potency [13]: inactive
Potency [14]: inactive
Potency [15]: inactive
activation [18]: 0.0625% (inactive)
outcome [17]: inactive

NC(Cc1cc(O)c(O)cc1O)C(=O)O (stereo not drawn)
Potency [1]: inactive
Potency [2]: inactive
outcome [3]: inactive
Potency [4]: 10600 nM (active)
Potency [5]: 670 nM (active)
Potency [6]: 501 nM (active) and 474 nM (active)
Potency [7]: 316 nM (active)
outcome [8]: inactive
outcome [9]: inactive
outcome [10]: inactive
Potency [11]: inactive
Potency [12]: inactive
Potency [13]: inactive
Potency [19]: 4470 nM (active)
Potency [14]: inactive
Potency [15]: inactive
activation [18]: 1.06% (inactive)
Potency [16]: inactive
viability change [16]: -20.4%
outcome [17]: inactive

CN1CCc2cccc(Cl)c2CC1
Potency [1]: inactive
Potency [2]: inactive
outcome [3]: inactive
Potency [4]: inactive
Potency [5]: inactive
Potency [6]: inactive
Potency [7]: inactive
outcome [8]: inactive
outcome [9]: inactive
outcome [10]: inactive
Potency [11]: inactive
Potency [12]: inactive
Potency [13]: 2510 nM (active)
Potency [14]: inactive
Potency [15]: inactive
activation [18]: 1.31% (inactive)
Potency [16]: inactive
viability change [16]: 2.9%
outcome [17]: inactive

CNc1ccc2oc(C[C@H]3O[C@@]4(CC[C@H]3C)O[C@H]([C@H](C)C(=O)c3ccc[nH]3)[C@H](C)C[C@H]4C)nc2c1C(=O)O
Potency [1]: 104 nM (active)
Potency [2]: 2330 nM (active)
outcome [3]: inactive
Potency [4]: inactive
Potency [5]: inactive
Potency [6]: inactive
Potency [7]: 6 nM (active)
outcome [8]: inactive
Potency [11]: 398 nM (active)
Potency [14]: inactive
Potency [15]: 13000 nM (active)
outcome [17]: inactive

NCCc1c[nH]c2ccc(C(N)=O)cc12
Potency [1]: inactive
Potency [2]: inactive
outcome [3]: inactive
Potency [4]: inactive
Potency [5]: inactive
Potency [6]: inactive
Potency [7]: inactive
outcome [8]: inactive
outcome [9]: inactive
outcome [10]: inactive
Potency [11]: inactive
Potency [13]: inactive
Potency [14]: inactive
Potency [15]: inactive
activation [18]: 1.5% (inactive)
Potency [16]: inactive
viability change [16]: 4.69%

NNC(=O)c1ccc(O)cc1
Potency [1]: inactive
Potency [2]: inactive
outcome [3]: inactive
Potency [4]: inactive
Potency [5]: inactive
Potency [6]: inactive
Potency [7]: inactive
outcome [8]: inactive
outcome [9]: inactive
outcome [10]: inactive
Potency [11]: inactive
Potency [13]: inactive
Potency [14]: inactive
Potency [15]: inactive
Potency [16]: inactive
viability change [16]: 6.63%
outcome [17]: inactive

CC(N)c1cccc(Cl)c1Cl (stereo not drawn)
Potency [1]: inactive
Potency [2]: inactive
outcome [3]: inactive
Potency [4]: inactive
Potency [5]: inactive
Potency [6]: inactive
Potency [7]: inactive
outcome [8]: inactive
outcome [9]: inactive
outcome [10]: inactive
Potency [11]: inactive
Potency [12]: inactive
Potency [13]: inactive
Potency [14]: inactive
Potency [15]: inactive
activation [18]: -0.188% (inactive)
Potency [16]: inactive
viability change [16]: 5.17%
